# Test results reported in publication PMC7862700, “An all-to-all approach to the identification of sequence-specific readers for epigenetic DNA modifications on cytosine”.
# Columns and labels:
# Assay in all cases: DAPPL (digital affinity profiling via proximity ligation, sequencing); 10 mM Tris-HCl pH 7.5, 50 mM NaCl, 1 mM DTT, 4% glycerol, room temperature, 30 min; GST-TFs on glutathione beads, 16-mer random dsDNA library, 0.1% formaldehyde crosslink after washing; high values mean tight binding
# [1] = molecular target: T1, FLI1 (Homo sapiens, UniProt Q01543 1-452); conditions: protein: recombinant; tags: N-terminal GST; dsDNA, one strand shown
# T1 sequence: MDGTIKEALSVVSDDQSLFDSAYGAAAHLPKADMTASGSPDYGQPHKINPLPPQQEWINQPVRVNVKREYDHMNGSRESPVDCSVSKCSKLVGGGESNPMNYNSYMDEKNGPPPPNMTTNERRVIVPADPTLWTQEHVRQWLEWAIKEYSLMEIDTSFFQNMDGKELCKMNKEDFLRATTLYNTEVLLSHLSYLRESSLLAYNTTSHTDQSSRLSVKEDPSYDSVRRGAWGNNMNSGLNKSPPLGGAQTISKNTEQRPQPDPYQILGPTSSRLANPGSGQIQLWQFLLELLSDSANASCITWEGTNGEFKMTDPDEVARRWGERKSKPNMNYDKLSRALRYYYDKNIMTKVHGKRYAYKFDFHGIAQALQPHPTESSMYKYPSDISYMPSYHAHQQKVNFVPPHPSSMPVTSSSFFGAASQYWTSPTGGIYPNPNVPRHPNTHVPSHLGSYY
# Procedure, shortened: (§1)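 Binding signal is defined as a hexamer's read frequency for one factor over its frequency for the tag-only sample. To obtain reads, GST-fused human transcription factors were expressed in yeast, captured on glutathione beads, barcoded with DNA and pooled with that sample. Pools met 200 nmole of a 16-mer random double-stranded DNA library in Tris/NaCl/DTT/glycerol buffer for 30 min at room temperature before washing, 0.1% formaldehyde crosslinking, proximity ligation (BsaI/T4 ligase, 1 h, 37 °C), PCR and Illumina NextSeq500 sequencing.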
# [2] = molecular target: T2, ELK1 (Homo sapiens, UniProt P19419 1-428); conditions: protein: recombinant; tags: N-terminal GST; dsDNA, one strand shown
# T2 sequence: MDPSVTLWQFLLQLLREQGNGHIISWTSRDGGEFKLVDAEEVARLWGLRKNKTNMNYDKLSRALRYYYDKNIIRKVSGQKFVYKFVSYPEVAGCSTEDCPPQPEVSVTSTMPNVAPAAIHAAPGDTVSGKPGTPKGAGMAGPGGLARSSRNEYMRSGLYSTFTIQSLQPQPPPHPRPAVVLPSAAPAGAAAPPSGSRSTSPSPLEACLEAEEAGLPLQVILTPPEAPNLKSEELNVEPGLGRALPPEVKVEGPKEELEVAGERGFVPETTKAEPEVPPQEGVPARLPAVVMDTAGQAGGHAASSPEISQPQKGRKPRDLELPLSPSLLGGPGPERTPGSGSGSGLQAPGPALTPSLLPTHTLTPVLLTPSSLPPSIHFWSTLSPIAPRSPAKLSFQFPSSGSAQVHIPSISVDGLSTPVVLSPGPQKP
# Procedure, shortened: as §1
# [3] = molecular target: T3, GABPA (Homo sapiens, UniProt Q06546 1-454); conditions: protein: recombinant; tags: N-terminal GST; dsDNA, one strand shown
# T3 sequence: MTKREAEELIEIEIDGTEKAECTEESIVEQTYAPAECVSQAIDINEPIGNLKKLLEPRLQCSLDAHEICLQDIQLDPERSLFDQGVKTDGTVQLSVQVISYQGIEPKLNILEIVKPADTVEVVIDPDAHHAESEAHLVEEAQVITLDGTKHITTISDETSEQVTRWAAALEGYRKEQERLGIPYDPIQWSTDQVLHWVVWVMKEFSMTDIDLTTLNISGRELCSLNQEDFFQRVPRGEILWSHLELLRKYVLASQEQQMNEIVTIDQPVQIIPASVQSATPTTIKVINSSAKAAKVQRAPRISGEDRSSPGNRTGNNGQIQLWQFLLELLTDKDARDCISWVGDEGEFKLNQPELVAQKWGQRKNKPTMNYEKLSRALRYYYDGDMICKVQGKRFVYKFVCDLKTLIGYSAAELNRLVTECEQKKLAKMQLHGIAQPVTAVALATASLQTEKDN
# Procedure, shortened: as §1
# [4] = molecular target: T4, ERG (Homo sapiens, UniProt P11308 1-479); conditions: protein: recombinant; tags: N-terminal GST; dsDNA, one strand shown
# T4 sequence: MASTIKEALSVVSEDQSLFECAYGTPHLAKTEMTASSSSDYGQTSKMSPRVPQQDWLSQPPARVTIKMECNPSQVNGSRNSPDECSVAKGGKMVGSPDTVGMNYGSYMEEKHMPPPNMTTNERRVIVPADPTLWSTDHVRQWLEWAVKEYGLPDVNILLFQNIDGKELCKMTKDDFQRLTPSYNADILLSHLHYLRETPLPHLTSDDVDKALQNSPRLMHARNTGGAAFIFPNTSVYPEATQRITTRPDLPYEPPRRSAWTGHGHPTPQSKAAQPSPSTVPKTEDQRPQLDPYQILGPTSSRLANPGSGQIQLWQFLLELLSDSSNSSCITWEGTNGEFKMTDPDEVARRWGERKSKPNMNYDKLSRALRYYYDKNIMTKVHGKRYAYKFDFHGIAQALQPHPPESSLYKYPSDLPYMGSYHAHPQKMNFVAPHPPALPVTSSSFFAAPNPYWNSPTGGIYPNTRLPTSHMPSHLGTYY
# Procedure, shortened: as §1
# [5] = molecular target: ELF1 (Homo sapiens, UniProt P32519 1-619); conditions: protein: recombinant; tags: N-terminal GST; dsDNA, one strand shown
# Procedure, shortened: as §1
# [6] = molecular target: T5, EHF (Homo sapiens, UniProt Q9NZC4 1-300); conditions: protein: recombinant; tags: N-terminal GST; dsDNA, one strand shown
# T5 sequence: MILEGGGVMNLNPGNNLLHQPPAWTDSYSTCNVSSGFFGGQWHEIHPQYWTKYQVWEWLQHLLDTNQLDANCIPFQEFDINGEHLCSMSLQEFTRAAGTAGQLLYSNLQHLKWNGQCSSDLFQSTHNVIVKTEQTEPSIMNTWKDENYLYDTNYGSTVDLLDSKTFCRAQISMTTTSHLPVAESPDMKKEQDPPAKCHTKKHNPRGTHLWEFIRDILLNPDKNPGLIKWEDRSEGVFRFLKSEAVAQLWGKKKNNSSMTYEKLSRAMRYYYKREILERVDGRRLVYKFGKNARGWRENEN
# Procedure, shortened: as §1
# [7] = molecular target: SPI1 (Homo sapiens, UniProt P17947 1-270); conditions: protein: recombinant; tags: N-terminal GST; dsDNA, one strand shown
# Procedure, shortened: as §1
# [8] = molecular target: SPIB (Homo sapiens, UniProt Q01892 1-262); conditions: protein: recombinant; tags: N-terminal GST; dsDNA, one strand shown
# Procedure, shortened: as §1
# [9] = molecular target: T6, ELK3 (Homo sapiens, UniProt P41970 1-407); conditions: protein: recombinant; tags: N-terminal GST; dsDNA, one strand shown
# T6 sequence: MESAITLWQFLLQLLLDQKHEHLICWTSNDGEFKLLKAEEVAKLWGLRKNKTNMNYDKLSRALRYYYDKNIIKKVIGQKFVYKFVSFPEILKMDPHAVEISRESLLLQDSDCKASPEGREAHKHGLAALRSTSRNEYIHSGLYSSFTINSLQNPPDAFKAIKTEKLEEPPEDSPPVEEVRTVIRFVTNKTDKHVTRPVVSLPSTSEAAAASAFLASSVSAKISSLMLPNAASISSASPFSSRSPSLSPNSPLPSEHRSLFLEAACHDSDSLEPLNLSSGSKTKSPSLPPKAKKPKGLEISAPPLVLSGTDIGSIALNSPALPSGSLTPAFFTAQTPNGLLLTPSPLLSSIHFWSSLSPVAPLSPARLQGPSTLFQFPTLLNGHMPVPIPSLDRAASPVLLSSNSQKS
# Procedure, shortened: as §1
# [10] = molecular target: T7, FEV (Homo sapiens, UniProt Q99581 1-238); conditions: protein: recombinant; tags: N-terminal GST; dsDNA, one strand shown
# T7 sequence: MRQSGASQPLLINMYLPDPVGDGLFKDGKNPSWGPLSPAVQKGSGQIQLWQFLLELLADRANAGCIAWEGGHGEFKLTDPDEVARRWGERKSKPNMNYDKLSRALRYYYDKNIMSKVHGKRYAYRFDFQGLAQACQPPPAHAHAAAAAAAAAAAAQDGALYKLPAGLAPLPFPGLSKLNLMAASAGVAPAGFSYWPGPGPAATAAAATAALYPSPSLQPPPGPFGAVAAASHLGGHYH
# Procedure, shortened: as §1
# [11] = molecular target: ETV5 (Homo sapiens, UniProt P41161 1-510); conditions: protein: recombinant; tags: N-terminal GST; dsDNA, one strand shown
# Procedure, shortened: as §1
# [12] = molecular target: HSF1 (Homo sapiens, UniProt Q00613 1-529); conditions: protein: recombinant; tags: N-terminal GST; chain copies: 3; dsDNA, one strand shown
# Procedure, shortened: as §1
# [13] = molecular target: T8, SPIC (Homo sapiens, UniProt Q8N5J4 1-248); conditions: protein: recombinant; tags: N-terminal GST; dsDNA, one strand shown
# T8 sequence: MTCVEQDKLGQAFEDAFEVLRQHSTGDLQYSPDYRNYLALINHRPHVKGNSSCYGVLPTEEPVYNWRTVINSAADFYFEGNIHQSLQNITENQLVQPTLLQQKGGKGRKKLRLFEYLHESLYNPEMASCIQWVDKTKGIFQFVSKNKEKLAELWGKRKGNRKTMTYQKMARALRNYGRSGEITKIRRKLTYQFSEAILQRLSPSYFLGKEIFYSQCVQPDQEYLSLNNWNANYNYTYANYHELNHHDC
# Procedure, shortened: as §1
# [14] = molecular target: ELF4 (Homo sapiens, UniProt Q99607 1-663); conditions: protein: recombinant; tags: N-terminal GST; dsDNA, one strand shown
# Procedure, shortened: as §1
# [15] = molecular target: T9, ELK4 (Homo sapiens, UniProt P28324-2 1-405); conditions: protein: recombinant; tags: N-terminal GST; dsDNA, one strand shown
# T9 sequence: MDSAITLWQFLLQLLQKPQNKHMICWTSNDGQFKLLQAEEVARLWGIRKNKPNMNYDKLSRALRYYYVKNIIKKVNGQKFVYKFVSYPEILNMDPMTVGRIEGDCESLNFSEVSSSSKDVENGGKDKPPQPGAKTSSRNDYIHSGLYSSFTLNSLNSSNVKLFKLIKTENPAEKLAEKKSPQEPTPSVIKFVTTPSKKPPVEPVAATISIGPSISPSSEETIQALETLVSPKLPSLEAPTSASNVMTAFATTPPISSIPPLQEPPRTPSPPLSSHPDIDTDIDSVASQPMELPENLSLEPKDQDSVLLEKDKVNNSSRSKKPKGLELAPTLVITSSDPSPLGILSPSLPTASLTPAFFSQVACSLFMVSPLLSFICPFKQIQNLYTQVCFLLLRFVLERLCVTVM
# Procedure, shortened: as §1
# [16] = molecular target: T10, ETV2 (Homo sapiens, UniProt O00321 1-342); conditions: protein: recombinant; tags: N-terminal GST; dsDNA, one strand shown
# T10 sequence: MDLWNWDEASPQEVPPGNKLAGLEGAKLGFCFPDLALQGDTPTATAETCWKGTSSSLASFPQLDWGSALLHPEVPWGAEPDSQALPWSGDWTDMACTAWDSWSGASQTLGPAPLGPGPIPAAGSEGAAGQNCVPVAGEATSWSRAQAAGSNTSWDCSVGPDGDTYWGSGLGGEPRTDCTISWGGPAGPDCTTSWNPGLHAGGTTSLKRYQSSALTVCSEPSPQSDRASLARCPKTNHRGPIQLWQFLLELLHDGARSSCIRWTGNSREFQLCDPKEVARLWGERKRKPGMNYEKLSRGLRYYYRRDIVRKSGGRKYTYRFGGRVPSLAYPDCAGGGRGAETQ
# Procedure, shortened: as §1
# [17] = molecular target: T11, ELF3 (Homo sapiens, UniProt P78545 1-371); conditions: protein: recombinant; tags: N-terminal GST; dsDNA, one strand shown
# T11 sequence: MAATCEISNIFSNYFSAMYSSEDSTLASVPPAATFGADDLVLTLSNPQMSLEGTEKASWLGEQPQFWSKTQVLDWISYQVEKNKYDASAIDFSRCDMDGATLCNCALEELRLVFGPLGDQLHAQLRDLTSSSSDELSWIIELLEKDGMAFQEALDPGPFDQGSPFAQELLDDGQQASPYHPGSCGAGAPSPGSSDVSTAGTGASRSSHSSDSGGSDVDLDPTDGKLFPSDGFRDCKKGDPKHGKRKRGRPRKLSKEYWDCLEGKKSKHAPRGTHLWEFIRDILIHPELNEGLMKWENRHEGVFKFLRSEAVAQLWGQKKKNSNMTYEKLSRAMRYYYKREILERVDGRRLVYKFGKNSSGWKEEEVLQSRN
# Procedure, shortened: as §1
# [18] = molecular target: CRX (Homo sapiens, UniProt O43186 1-299); conditions: protein: recombinant; tags: N-terminal GST; dsDNA, one strand shown
# Procedure, shortened: as §1
# [19] = molecular target: ETV1 (Homo sapiens, UniProt P50549 1-477); conditions: protein: recombinant; tags: N-terminal GST; dsDNA, one strand shown
# Procedure, shortened: as §1
# ETV5, sequence (P41161 whole entry): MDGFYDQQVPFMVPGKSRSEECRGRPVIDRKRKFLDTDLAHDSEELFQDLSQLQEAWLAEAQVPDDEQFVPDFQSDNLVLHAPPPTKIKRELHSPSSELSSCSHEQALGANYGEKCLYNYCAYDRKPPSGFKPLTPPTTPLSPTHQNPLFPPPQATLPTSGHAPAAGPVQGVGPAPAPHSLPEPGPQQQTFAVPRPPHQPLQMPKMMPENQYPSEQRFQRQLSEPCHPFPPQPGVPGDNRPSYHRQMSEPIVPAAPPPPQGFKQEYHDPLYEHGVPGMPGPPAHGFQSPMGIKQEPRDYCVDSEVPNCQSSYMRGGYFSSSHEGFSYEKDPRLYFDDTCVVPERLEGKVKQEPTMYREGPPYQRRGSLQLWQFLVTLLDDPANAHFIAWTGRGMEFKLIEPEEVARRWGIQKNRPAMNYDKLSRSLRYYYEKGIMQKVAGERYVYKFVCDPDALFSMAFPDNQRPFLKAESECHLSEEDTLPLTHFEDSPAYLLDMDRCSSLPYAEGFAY
# ELF1, sequence (P32519 whole entry): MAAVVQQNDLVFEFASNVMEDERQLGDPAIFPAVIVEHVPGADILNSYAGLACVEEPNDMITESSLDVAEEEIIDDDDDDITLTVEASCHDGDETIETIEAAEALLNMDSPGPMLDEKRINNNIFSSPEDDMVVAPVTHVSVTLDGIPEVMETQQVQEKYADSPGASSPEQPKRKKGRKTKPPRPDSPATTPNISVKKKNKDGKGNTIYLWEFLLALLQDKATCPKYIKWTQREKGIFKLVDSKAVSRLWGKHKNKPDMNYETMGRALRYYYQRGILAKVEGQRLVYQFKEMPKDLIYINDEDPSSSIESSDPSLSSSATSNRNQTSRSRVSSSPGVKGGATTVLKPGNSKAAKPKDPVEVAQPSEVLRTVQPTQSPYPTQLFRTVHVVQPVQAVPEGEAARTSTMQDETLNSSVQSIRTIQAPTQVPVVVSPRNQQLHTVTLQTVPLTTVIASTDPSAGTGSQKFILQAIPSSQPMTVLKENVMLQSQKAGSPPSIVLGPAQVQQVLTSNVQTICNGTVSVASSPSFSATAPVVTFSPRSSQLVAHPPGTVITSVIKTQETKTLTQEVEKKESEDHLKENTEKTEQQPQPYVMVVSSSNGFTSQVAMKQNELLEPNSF
# SPIB, sequence (Q01892 whole entry): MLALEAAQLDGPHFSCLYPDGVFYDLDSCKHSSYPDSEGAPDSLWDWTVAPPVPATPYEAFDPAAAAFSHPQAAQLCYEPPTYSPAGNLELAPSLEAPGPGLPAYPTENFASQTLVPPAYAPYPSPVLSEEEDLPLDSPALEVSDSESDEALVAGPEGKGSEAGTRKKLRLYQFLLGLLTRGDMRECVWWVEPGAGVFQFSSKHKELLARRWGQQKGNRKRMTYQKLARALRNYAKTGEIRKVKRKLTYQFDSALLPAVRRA
# ETV1, sequence (P50549 whole entry): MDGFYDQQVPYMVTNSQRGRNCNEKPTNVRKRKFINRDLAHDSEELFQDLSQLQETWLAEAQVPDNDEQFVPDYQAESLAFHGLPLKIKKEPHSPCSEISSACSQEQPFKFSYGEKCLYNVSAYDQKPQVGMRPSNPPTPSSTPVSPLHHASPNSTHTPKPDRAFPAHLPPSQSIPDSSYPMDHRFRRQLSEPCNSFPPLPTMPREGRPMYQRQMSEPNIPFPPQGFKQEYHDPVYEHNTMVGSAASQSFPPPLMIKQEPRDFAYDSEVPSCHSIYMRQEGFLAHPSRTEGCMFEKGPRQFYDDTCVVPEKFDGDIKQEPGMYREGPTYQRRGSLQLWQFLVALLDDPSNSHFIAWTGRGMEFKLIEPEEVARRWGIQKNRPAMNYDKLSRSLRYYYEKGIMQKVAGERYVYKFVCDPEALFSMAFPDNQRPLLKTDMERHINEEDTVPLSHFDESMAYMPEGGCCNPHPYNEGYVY
# CRX, sequence (O43186 whole entry): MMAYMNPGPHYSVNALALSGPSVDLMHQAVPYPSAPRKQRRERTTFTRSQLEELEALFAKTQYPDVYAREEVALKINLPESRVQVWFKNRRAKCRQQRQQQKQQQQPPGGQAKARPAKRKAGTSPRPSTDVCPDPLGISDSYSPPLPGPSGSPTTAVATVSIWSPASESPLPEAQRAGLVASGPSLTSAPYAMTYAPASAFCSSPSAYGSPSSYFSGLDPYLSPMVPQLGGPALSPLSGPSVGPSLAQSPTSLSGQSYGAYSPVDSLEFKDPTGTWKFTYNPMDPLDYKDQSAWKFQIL
# ELF4, sequence (Q99607 whole entry): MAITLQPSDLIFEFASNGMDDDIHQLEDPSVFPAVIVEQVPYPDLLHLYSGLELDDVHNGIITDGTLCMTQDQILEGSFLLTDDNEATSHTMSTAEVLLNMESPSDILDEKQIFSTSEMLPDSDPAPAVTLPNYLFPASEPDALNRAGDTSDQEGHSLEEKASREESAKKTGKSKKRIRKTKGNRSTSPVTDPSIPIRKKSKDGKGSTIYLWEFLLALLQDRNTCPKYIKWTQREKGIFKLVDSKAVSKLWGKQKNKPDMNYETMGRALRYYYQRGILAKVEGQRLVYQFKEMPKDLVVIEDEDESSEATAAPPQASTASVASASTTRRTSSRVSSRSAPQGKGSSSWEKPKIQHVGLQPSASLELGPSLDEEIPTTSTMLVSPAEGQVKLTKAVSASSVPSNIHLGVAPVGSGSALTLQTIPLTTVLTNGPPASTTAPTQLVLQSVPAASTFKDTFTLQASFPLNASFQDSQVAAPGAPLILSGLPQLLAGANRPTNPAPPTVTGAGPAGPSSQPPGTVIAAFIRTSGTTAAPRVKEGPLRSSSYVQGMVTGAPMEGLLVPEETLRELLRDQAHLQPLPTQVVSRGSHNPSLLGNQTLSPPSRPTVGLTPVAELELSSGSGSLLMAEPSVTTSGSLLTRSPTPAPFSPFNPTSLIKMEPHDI
# HSF1, sequence (Q00613 whole entry): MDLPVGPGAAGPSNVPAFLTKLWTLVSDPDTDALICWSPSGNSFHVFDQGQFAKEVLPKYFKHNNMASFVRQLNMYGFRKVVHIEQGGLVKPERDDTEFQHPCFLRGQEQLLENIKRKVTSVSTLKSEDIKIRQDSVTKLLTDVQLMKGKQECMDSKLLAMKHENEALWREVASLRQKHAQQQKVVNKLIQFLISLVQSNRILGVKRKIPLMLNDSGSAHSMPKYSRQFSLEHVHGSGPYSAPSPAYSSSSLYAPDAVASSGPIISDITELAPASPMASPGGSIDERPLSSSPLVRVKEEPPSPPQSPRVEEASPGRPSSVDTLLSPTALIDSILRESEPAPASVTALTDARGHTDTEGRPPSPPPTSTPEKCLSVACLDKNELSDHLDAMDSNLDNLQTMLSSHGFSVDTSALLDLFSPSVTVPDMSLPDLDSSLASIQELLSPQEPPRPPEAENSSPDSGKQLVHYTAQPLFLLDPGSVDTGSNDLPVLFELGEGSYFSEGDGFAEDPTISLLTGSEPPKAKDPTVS
sequence,measurement,setting,value
TAATCA,binding signal,[1],"1.17 fold enrichment (6-mer frequency, TF over GST control)"
same,binding signal,[2],"1.14 fold enrichment (6-mer frequency, TF over GST control)"
same,binding signal,[3],"1.25 fold enrichment (6-mer frequency, TF over GST control)"
same,binding signal,[4],"1.07 fold enrichment (6-mer frequency, TF over GST control)"
same,binding signal,[5],"1.16 fold enrichment (6-mer frequency, TF over GST control)"
same,binding signal,[6],"1.08 fold enrichment (6-mer frequency, TF over GST control)"
same,binding signal,[7],"1.07 fold enrichment (6-mer frequency, TF over GST control)"
same,binding signal,[8],"1.16 fold enrichment (6-mer frequency, TF over GST control)"
same,binding signal,[9],"1.09 fold enrichment (6-mer frequency, TF over GST control)"
same,binding signal,[10],"1.13 fold enrichment (6-mer frequency, TF over GST control)"
same,binding signal,[11],"1.18 fold enrichment (6-mer frequency, TF over GST control)"
same,binding signal,[12],"1.64 fold enrichment (6-mer frequency, TF over GST control)"
same,binding signal,[13],"1.26 fold enrichment (6-mer frequency, TF over GST control)"
same,binding signal,[14],"1.11 fold enrichment (6-mer frequency, TF over GST control)"
same,binding signal,[15],"1.32 fold enrichment (6-mer frequency, TF over GST control)"
same,binding signal,[16],"1.27 fold enrichment (6-mer frequency, TF over GST control)"
same,binding signal,[17],"1.18 fold enrichment (6-mer frequency, TF over GST control)"
same,binding signal,[18],"2.51 fold enrichment (6-mer frequency, TF over GST control)"
same,binding signal,[19],"1.14 fold enrichment (6-mer frequency, TF over GST control)"
